Laboratory results as given in PubChem BioAssay (NCATS).
“And” between values parts separate entries of the source, which are not always exact repeats. Equal entries are not always repeated. Results filed as inconclusive are left out. Entries that show only a call come without a potency. More than one record can exist for a structure, and the calls need not agree. The source made the active and inactive calls. The call rests on the fitted dose curve; in most records, active means well fitted curve in the direction sought with a large enough effect; inconclusive means small, poorly fitted or top-dose-only effect, or another doubt; inactive means no such curve, though single readings can be large; an effect the other way counts as inactive or inconclusive.

Key:
[1] = tested on: SC27B; assay: qHTS profiling for inhibitors of Plasmodium falciparum proliferation (AID 504749); further: nearly all actives have a fitted effect of over 60% in size; further: potency means the concentration at half of the fitted maximal effect; conditions: P. falciparum in erythrocytes, SYBR Green DNA, 72 h; series mostly up to 28.7 µM
In short: (§1)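 P. falciparum-infected erythrocytes (0.3% parasitemia, 2.5% hematocrit) incubated with compound 72 h at 37 C, 5% CO2. Parasite DNA detected by SYBR Green after lysis, overnight at room temperature; normalised to 0.29 uM artemisinin and DMSO.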

[2] = tested on: TAB109; assay: as above; conditions: P. falciparum in erythrocytes, SYBR Green DNA, 72 h; series mostly up to 28.7 µM
In short: as §1

[3] = tested on: TAB113; assay: as above; conditions: P. falciparum in erythrocytes, SYBR Green DNA, 72 h; series mostly up to 28.7 µM
In short: as §1

[4] = tested on: TAB165; assay: as above; conditions: P. falciparum in erythrocytes, SYBR Green DNA, 72 h; series mostly up to 28.7 µM
In short: as §1

[5] = tested on: W2; assay: as above; conditions: P. falciparum in erythrocytes, SYBR Green DNA, 72 h; series mostly up to 28.7 µM
In short: as §1

[6] = tested on: CRL-7250; assay: Cytotoxic Profiling of Annotated Libraries Using Quantitative High-Throughput Screening (AID 1296008); conditions: Five cell lines viability, CellTiter-Glo ATP luminescence, 48-72 h; max response: stronger effect = lower value; further: nearly all actives have a fitted effect of over 60% in size; further: potency means the concentration at half of the fitted maximal effect
In short: (§2)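 Cells exposed to compounds for 48 or 72 hr at 37 degrees Celsius. Viability read as ATP-coupled luminescence with CellTiter-Glo after 10 min at room temperature.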

[7] = tested on: HEK293; assay: as above; conditions: Five cell lines viability, CellTiter-Glo ATP luminescence, 48-72 h; max response: stronger effect = lower value
In short: as §2

[8] = tested on: HaCat; assay: as above; conditions: Five cell lines viability, CellTiter-Glo ATP luminescence, 48-72 h; max response: stronger effect = lower value
In short: as §2

[9] = tested on: KB-3-1; assay: as above; conditions: Five cell lines viability, CellTiter-Glo ATP luminescence, 48-72 h; max response: stronger effect = lower value
In short: as §2

[10] = tested on: NIH3T3; assay: as above; conditions: Five cell lines viability, CellTiter-Glo ATP luminescence, 48-72 h; max response: stronger effect = lower value
In short: as §2

[11] = tested on: HACAT; assay: qHTS assay to identify novel small-molecules to repurpose for Merkel cell carcinoma treatment (AID 1296009); conditions: MCC and control cell lines, CellTiter-Glo viability, 72 h; at 44.8 µM (top of the series) unless noted; further: nearly all actives have a fitted effect of over 60% in size; further: potency means the concentration at half of the fitted maximal effect
In short: (§3)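 Cells were treated for 72 hr at 37 degree celsius with compounds in 8- or 11-point dose response. Viability was read by CellTiter-Glo luminescence, normalized to no-cell (cytotoxicity) and DMSO controls.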

[12] = tested on: HEK293T; assay: as above; conditions: MCC and control cell lines, CellTiter-Glo viability, 72 h; at 44.8 µM (top of the series) unless noted
In short: as §3

[13] = tested on: MCC-13; assay: as above; conditions: MCC and control cell lines, CellTiter-Glo viability, 72 h; series mostly up to 46 µM
In short: as §3

[14] = tested on: MCC-26; assay: as above; conditions: MCC and control cell lines, CellTiter-Glo viability, 72 h; series mostly up to 46 µM
In short: as §3

[15] = tested on: MKL-1; assay: as above; conditions: MCC and control cell lines, CellTiter-Glo viability, 72 h; series mostly up to 46 µM
In short: as §3

[16] = tested on: MKL-2; assay: as above; conditions: MCC and control cell lines, CellTiter-Glo viability, 72 h; series mostly up to 46 µM
In short: as §3

[17] = tested on: NIH3T3; assay: as above; conditions: MCC and control cell lines, CellTiter-Glo viability, 72 h; at 44.8 µM (top of the series) unless noted
In short: as §3

[18] = tested on: UISO; assay: as above; conditions: MCC and control cell lines, CellTiter-Glo viability, 72 h; series mostly up to 46 µM
In short: as §3

[19] = tested on: WaGa; assay: as above; conditions: MCC and control cell lines, CellTiter-Glo viability, 72 h; series mostly up to 46 µM
In short: as §3

[20] = tested on: C33A; assay: Primary qHTS to identify gynecologic anti-cancer compounds using libraries of approved drugs and bioactive compounds (AID 1345084); conditions: Gynecologic cancer cell panel viability, ATPlite luminescence, 48 h; series mostly up to 57.5 µM; further: nearly all actives have a fitted effect of over 55% in size
In short: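 Cells, 1,000 per well, were allowed to settle for 16 h at 37 C before compound addition. Five concentrations were tested for 48 h, and viability was read by ATPlite luminescence after 15 min at room temperature.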

CCN(CCO)CCCC(C)Nc1ccnc2cc(Cl)ccc12 (centres undefined)
Potency [1]: inactive
Potency [2]: inactive
Potency [3]: inactive
Potency [4]: inactive
Potency [5]: inactive
max response [6]: -6.76% (inactive) and 0.809% (inactive)
outcome [6]: inactive
max response [7]: 2.34% (inactive)
outcome [7]: inactive
max response [8]: -3.55% (inactive) and -14.9% (inactive)
outcome [8]: inactive
max response [9]: -5.86% (inactive) and 9.19% (inactive) and -2.52% (inactive)
max response [10]: -2.56% (inactive)
outcome [10]: inactive
outcome [11]: inactive [at 4.96 µM]
outcome [12]: inactive [at 4.96 µM]
Potency [13]: inactive
Potency [14]: inactive
Potency [15]: 3.72 µM (active)
activity change, negative = cytotoxicity [15]: 15.4% [at 4.84 µM] (inactive)
Potency [16]: inactive
outcome [17]: inactive [at 4.96 µM]
Potency [18]: inactive
Potency [19]: 2.35 µM (active)
activity change, negative = cytotoxicity [19]: 15.3% [at 4.84 µM] (inactive)
activity change, negative = cytotoxicity [20]: 4.86% [at 6.55 µM] (inactive) and 0.75% [at 6.55 µM] (inactive)

O=C(NCC1CCCCN1)c1cc(OCC(F)(F)F)ccc1OCC(F)(F)F (centres undefined)
max response [6]: -77.3% (inactive)
outcome [6]: inactive
max response [7]: -82.7% (inactive)
max response [8]: -9.94% (inactive) and -10.2% (inactive)
max response [9]: 3.67% (inactive)
max response [10]: -7.85% (inactive)
Potency [13]: inactive
Potency [15]: inactive
Potency [16]: inactive
Potency [18]: inactive
Potency [19]: inactive
Potency [20]: inactive

CC1=C(C(=O)O)N2C(=O)[C@@H](NC(=O)[C@H](N)C3=CCC=CC3)[C@H]2SC1
max response [6]: -13.1% (inactive)
outcome [6]: inactive
max response [7]: -32.9% (inactive)
outcome [7]: inactive
outcome [8]: inactive
max response [9]: -3.32% (inactive)
outcome [9]: inactive
outcome [10]: inactive
outcome [11]: inactive
outcome [12]: inactive
Potency [13]: inactive
Potency [14]: inactive
Potency [15]: inactive
Potency [16]: inactive
outcome [17]: inactive
Potency [18]: inactive
Potency [19]: inactive
Potency [20]: inactive

O=C(NC(Cc1cc(=O)[nH]c2ccccc12)C(=O)O)c1ccc(Cl)cc1 (centres undefined)
Potency [1]: inactive
Potency [2]: inactive
Potency [3]: inactive
Potency [4]: inactive
Potency [5]: inactive
max response [6]: -2.81% (inactive)
outcome [6]: inactive
max response [7]: -6.76% (inactive) and -6.81% (inactive)
max response [8]: -8.32% (inactive)
outcome [8]: inactive
max response [9]: 9.29% (inactive)
outcome [9]: inactive
outcome [10]: inactive
outcome [11]: inactive
Potency [13]: inactive
Potency [15]: inactive
Potency [16]: inactive
outcome [17]: inactive
Potency [18]: inactive
Potency [19]: inactive
Potency [20]: inactive

Cc1c(C(=O)NN2CCCCC2)nn(-c2ccc(Cl)cc2Cl)c1-c1ccc(Cl)cc1
Potency [1]: 10 µM (active)
Potency [4]: 10 µM (active)
Potency [5]: 6.75 µM (active)
max response [6]: -1.95% (inactive)
outcome [6]: inactive
Potency [7]: 26.4 µM (active)
outcome [8]: inactive
max response [9]: -25.1% (inactive)
max response [10]: 0.216% (inactive)
outcome [10]: inactive
outcome [11]: inactive
Potency [13]: inactive
Potency [14]: inactive
Potency [15]: inactive
Potency [16]: inactive
outcome [17]: inactive
Potency [19]: inactive
Potency [20]: inactive

CN(C)c1ccc(O)c2c1C[C@H]1C[C@H]3[C@H](N(C)C)C(=O)C(C(N)=O)=C(O)[C@@]3(O)C(=O)C1=C2O
max response [6]: -30% (inactive)
outcome [6]: inactive
max response [7]: -11.2% (inactive)
outcome [8]: inactive
max response [9]: 5.11% (inactive) and -5.52% (inactive) and -6.53% (inactive)
max response [10]: -2.91% (inactive)
outcome [10]: inactive
outcome [11]: inactive
Potency [13]: inactive
Potency [14]: inactive
Potency [15]: inactive
Potency [16]: inactive
outcome [17]: inactive
Potency [18]: inactive
Potency [19]: inactive and 18.8 µM (active)
Potency [20]: inactive

Cc1ncc([N+](=O)[O-])n1CC(C)O (centres undefined)
Potency [1]: inactive
Potency [2]: inactive
Potency [3]: inactive
Potency [4]: inactive
Potency [5]: inactive
max response [6]: -19.5% (inactive)
outcome [6]: inactive
max response [7]: 3.63% (inactive)
outcome [7]: inactive
max response [8]: -8.77% (inactive)
outcome [8]: inactive
max response [9]: 2.22% (inactive) and 6.66% (inactive)
max response [10]: 2.47% (inactive)
outcome [10]: inactive
outcome [11]: inactive
outcome [12]: inactive
Potency [13]: inactive
Potency [14]: inactive
Potency [15]: inactive
Potency [16]: inactive
outcome [17]: inactive
Potency [18]: inactive
Potency [19]: inactive
Potency [20]: inactive

CCN(CC)C(=S)SSC(=S)N(CC)CC
Potency [6]: 0.105 µM (active)
outcome [6]: inactive
Potency [7]: 59 nM (active) and 313 nM (active) and 841 nM (active)
Potency [8]: 11.1 µM (active)
Potency [9]: 0.0833 µM (active)
max response [9]: 0.882% (inactive) and 32.2% (inactive)
Potency [13]: 2.09 µM (active) and 111 nM (active) and 944 nM (active)
Potency [15]: 1.18 µM (active) and 62.4 nM (active) and 422 nM (active)
Potency [16]: 1.32 µM (active) and 44.2 nM (active) and 531 nM (active)
Potency [18]: 1.05 µM (active) and 70 nM (active) and 473 nM (active)
Potency [19]: 0.935 µM (active)

CS(=O)(=O)OCCCCOS(C)(=O)=O
Potency [1]: inactive
Potency [2]: inactive
Potency [3]: inactive
Potency [4]: inactive
Potency [5]: inactive
max response [6]: -2.55% (inactive)
outcome [6]: inactive
max response [7]: -5.94% (inactive)
outcome [7]: inactive
max response [8]: -18.7% (inactive)
outcome [8]: inactive
max response [9]: 2.33% (inactive) and 4.33% (inactive)
max response [10]: -7.8% (inactive) and -0.608% (inactive)
outcome [11]: inactive
outcome [12]: inactive
Potency [13]: inactive
Potency [15]: inactive
Potency [16]: inactive
Potency [18]: inactive
Potency [19]: inactive
Potency [20]: inactive

Cc1cc2c(s1)Nc1ccccc1N=C2N1CCN(C)CC1
Potency [1]: inactive
Potency [2]: inactive
Potency [3]: inactive
Potency [4]: inactive
outcome [6]: inactive
max response [7]: 0.773% (inactive)
outcome [7]: inactive
max response [8]: -13.9% (inactive)
outcome [8]: inactive
max response [9]: 7.18% (inactive) and 6.8% (inactive)
outcome [9]: inactive
outcome [10]: inactive
outcome [11]: inactive
outcome [12]: inactive
Potency [13]: inactive
Potency [14]: inactive
Potency [15]: inactive
Potency [16]: inactive
outcome [17]: inactive
Potency [18]: inactive
Potency [19]: inactive
Potency [20]: inactive
